The campaign covered roughly 48,000 compounds. About 13,000 (27%) showed an effect of 50% or more. This is one part of the list.
tested on: Wolbachia pipientis; test: Anti-Wolbachia Cell-Based Screen; format: functional; set-up: scale not given: in the data most compounds retested in dose-response had high values; conditions: 5 µM

Row | SMILES | Percent Effect [%]
1 | CCc1nc(C2CCCN(C(=O)c3ccc(OC)cc3)C2)no1 (stereo not drawn) | 87.64
2 | O=C(Nc1ccccn1)C1CCN(Cc2cccc3c2OCCO3)CC1 | 88.18
3 | NC(CC1CCCC1)c1ccc(Oc2ccccc2)cc1 (stereo not drawn) | -4.539
4 | Cc1nn(C)c2ncnc(N3CCCC(OCc4ccccn4)C3)c12 (stereo not drawn) | -6.916
5 | CC(=O)N[C@@H]1Cc2ccccc2[C@H]1Nc1nnc(C2CC2)o1 | -5.354
6 | CS(=O)(=O)Nc1cnn(Cc2cccc(Cl)c2)c1 | 81.71
7 | CC(=O)N1CCCN(C(=O)c2csc(-c3ccc(C)cc3C)n2)CC1 | -4.506
8 | COc1c(-c2ccc(O)cc2)oc2cc(O)cc(O)c2c1=O [ISOKAEMPFERIDE] | 3.468
9 | Cn1c(C(=O)N2CCC(CC(N)=O)CC2)c(Cl)c2ccccc21 | -9.644
10 | Cc1ccc(C(=O)NS(=O)(=O)c2ccc3c(c2)OCCCO3)o1 | -8.261
11 | CCOc1cc(CNCCCn2ccnc2)cc(Cl)c1OCC | -4.315
12 | CCN(Cc1ccco1)C(=O)C1=NN(c2ccccc2)C(=O)CN1 | 5.452
13 | CCC(C)N(C)CCNC(=O)c1ccccc1OCCOC (stereo not drawn) | 91.86
14 | CN(C)c1ccc(NC(=O)N2CCc3sccc3C2)cn1 | -14.46
15 | Cc1n[nH]c(C)c1S(=O)(=O)N1CCC(Oc2cnccn2)CC1 | 120.8
16 | Cc1ncc2c(n1)CCCC2NC(=O)c1ccccc1Cn1cncn1 (stereo not drawn) | -4.956
17 | CC(OCC1CC1)C(=O)NCc1cccc(CN2CCN(C)CC2)c1 (stereo not drawn) | 14.4
18 | COCCCC(=O)NCc1cccc(NC(N)=O)c1 | -9.096
19 | Cc1ncsc1CN1C[C@@H]2COC[C@]2(CNC(=O)c2ccco2)C1.O=C(O)C(F)(F)F | -13.65
20 | CCOc1nc2cnccc2n(CC(=O)NCc2ccc(C)cc2)c1=O | 143.1
21 | Cc1nnc(-c2ccc(C(=O)Nc3ccnc(N(C)C)n3)cc2)o1 | -7.444
22 | c1ccc(CN2CCCC2Cn2cncn2)nc1 (stereo not drawn) | -0.04189
23 | Cc1cccc(N2CCC(NCc3cnc(C4CCC4)s3)CC2)n1 | 7.912

Row | SMILES | Percent Effect [%]
24 | CN1[C@@H](c2ccccc2)[C@@H](C(=O)NCc2ccncc2)C[C@@]1(C)C(=O)O | 1.416
25 | CC(C)(C)CC(=O)N1CC[C@@H](CC(=O)O)[C@@H](CCN2CCCCC2)C1 | -5.604
26 | Cn1nc(CNC(=O)C2COc3ccccc3O2)cc1C1CC1 (stereo not drawn) | -7.331
27 | Cc1ccc(-c2csc3c(=O)[nH]c(N4CCCC(C(N)=O)C4)nc23)cc1 (stereo not drawn) | 13.87
28 | Cc1ncc2c(n1)CCCC2NC(=O)c1ccc(Cn2cccn2)cc1 (stereo not drawn) | 102.9
29 | FC(F)(F)c1ccccc1CN1CCOC[C@H](Oc2cccnc2)C1 | -13.87
30 | CN(C)S(=O)(=O)N1CCCC1CC(=O)c1cccs1 (stereo not drawn) | -13.45
31 | Cc1cccc(NC(=O)c2sc(C)nc2C)n1 | 165.1
32 | Cc1ccc(-n2nnc(CC(=O)N3CCSCC3)c2C)cc1 | 7.911
33 | O=C1N(CCc2ccccc2)CCCC1(O)CNCc1ccc(F)cc1 (stereo not drawn) | 10.95
34 | CN(Cc1ccccc1NCc1cscn1)C(=O)c1cccs1 | -0.6624
35 | COc1ccc2c(c1)OCC(CNc1cc(N)nc(SC)n1)C2 (stereo not drawn) | 101.5
36 | CCc1ccc(-c2c(C)c(-c3cnn(C)c3)nc(N)c2C#N)o1 | 7.382
37 | CCN(C(c1cccnc1)c1ccc2c(c1)CCC2)S(C)(=O)=O (stereo not drawn) | -0.855
38 | O=C(Nc1ccccc1-c1cccs1)N1CCN(CC(F)F)CC1 | -15.51
39 | Fc1cnc(N2C[C@@H]3COC[C@]3(COc3ccccn3)C2)nc1.O=C(O)C(F)(F)F.O=C(O)C(F)(F)F | 104.4
40 | CC1CCCCN1CCNC(=O)c1ccccc1N1CCOCC1 (stereo not drawn) | 19.03
41 | Cn1c(CN2CCCC2)nnc1C1CCCN(C(=O)C2CCOCC2)C1 (stereo not drawn) | -15.35
42 | CCN(CCNC(=O)c1ccccc1OCCOC)C1CC1 | 11.11
43 | CS(=O)(=O)NCC1CCCN(C(=O)Nc2cccc3ccccc23)C1 (stereo not drawn) | 98.14
44 | CC(C)(C)NC(=O)c1cnc(C(C)(C)C)s1 | 6.371
45 | Cc1nn(C)c(C)c1NC(=O)CNC(c1ccc(F)cc1)C1CCC1 (stereo not drawn) | 19.96
46 | O=C(NCCn1ccc(-c2ccncc2)n1)c1ccncc1 | -0.4931

Row | SMILES | Percent Effect [%]
47 | CCCN1CCC(CC(=O)NCc2cc(O)ncn2)CC1 | -6.133
48 | C=Cn1cc(CN2CCN(CC3(c4ccccc4)CC3)CC2)c(C)n1 | 101.3
49 | Cc1nc2c(c(=O)n1C)CCN(C(=O)Cn1cccc1)CC2 | 14.88
50 | N#CCCN(CC1CC1)S(=O)(=O)c1cccc(Cl)c1 | -14.4
51 | CN(CC(=O)N1CCC(Cc2cccc(C(N)=O)c2)C1)C1CCCC1 (stereo not drawn) | -18.46
52 | Cc1noc(C)c1CN(C)c1nccc(C(F)(F)F)n1 | -2.519
53 | Cc1c(C(=O)N(C)c2ccccc2)cccc1N(C)S(C)(=O)=O | 104.7
54 | CN1CC(Oc2ccccc2)=NC(SCC(=O)c2ccccc2)=N1 | 31.32
55 | Cc1cccc(NC(=O)[C@@H]2CCCN2CC(=O)N2CCCCCC2)n1 | 2.208
56 | CC(C)CNC(=O)CC1OCCc2ccsc21 (stereo not drawn) | -17.3
57 | CCNC(=O)[C@@H]1C[C@H](N)CN1C(=O)c1cccc(CCC(C)(C)O)c1 | 102.7
58 | O=C(CCc1c(F)cccc1F)N1CCCCC1Cn1cccn1 (stereo not drawn) | 126.8
59 | Cn1cc(-c2csc(N3CCOCC3)n2)cn1 | -6.106
60 | COCCCN1CC2(CCCN(c3ncnc4[nH]ccc34)C2)CCC1=O (stereo not drawn) | 0.6665
61 | CC(C)[C@H](NS(C)(=O)=O)C(=O)NCc1cc(-c2ccccc2)n[nH]1 | 101.1
62 | COc1ccc(S(=O)(=O)NC(=O)COC2CCCCC2)cc1 | 100.4
63 | CC[C@@H]1N(Cc2ccc(F)cc2)CCC[C@]12CCC(=O)N2C.O=C(O)C(F)(F)F | 88.6
64 | Cc1[nH]ncc1C(=O)NCC1CCC2(CC1)OCCO2 | -7.861
65 | CCN(CC)Cc1cc(C(=O)N2CCCC(O)(CO)C2)c(C)o1 (stereo not drawn) | 4.357
66 | COc1cc(Br)c(CNc2ccn(CCC(N)=O)n2)cc1OC | -66.5
67 | Cc1nc(N2CCCC(OCc3ccccn3)C2)c2c(C)noc2n1 (stereo not drawn) | 99.09
68 | FC(F)(F)CCc1ccnc(N2CCN(Cc3ccccn3)CC2)n1 | 5.215

Source: ChEMBL document CHEMBL3988442, “University of Dundee, Small-Polar-MMV Screening Library” (2021)
